Measurements reported in PubChem BioAssay (Tox21).
Several values for one entry are separate records, joined by “and”; a condition that tells them apart may be missing. Equal values may be shown once. A number with no mark means an inactive call. Records with an inconclusive call do not appear. A call without a number means that no potency is given here. Activity calls are given as the source filed them. Unless noted, calls come from the whole dose curve; as a rule, active = well fitted curve in the direction sought with a large enough effect in the repeat runs; inconclusive = weak or mixed curves; inactive = no such curve, though single readings can be large; an effect the other way counts as inactive or inconclusive.

Legend:
[1] = qHTS assay for small molecules that induce genotoxicity in human embryonic kidney cells expressing luciferase-tagged ATAD5 (AID 651632); note: nearly all actives have a fitted effect of over 15% in size; note: potency is the fitted concentration of half-maximal effect
How it was run: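 A rise in luciferase signal from ATAD5-tagged HEK293T cells marks genetic stress. Cells were exposed to compounds for 16 hr at 37C, 5% CO2, then luciferase was quantified after a 30 min room-temperature incubation with Amplite.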

[2] = qHTS assay for small molecule agonists of the p53 signaling pathway - cell viability (AID 651633; calls by dose curve; note: potency is the fitted concentration of half-maximal effect; nearly all actives have a fitted effect of over 30% in size)
How it was run: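 Viability counter-read: CellTiter-Glo luminescence (30 min, room temperature) in the same p53RE-bla plates. These plates had been exposed to compounds for 16 h at 37 C.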

[3] = qHTS assay for small molecule disruptors of the mitochondrial membrane potential (AID 720635); note: potency is the fitted concentration of half-maximal effect
How it was run: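 Mitochondrial membrane potential tracked with Mito-MPS dye, red aggregates (ex 540/em 590 nm) against green monomers (ex 490/em 535 nm). Compound treatment 1 hr at 37C, dye 30 min in HepG2.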

[4] = qHTS assay to test for compound auto fluorescence at 590 nm (red) in HepG2 cells (AID 720674)
How it was run: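 We screened compounds on adherent HepG2 cells, incubating them for an hour at 37 C in 5% CO2 before reading emission at 590 nm under 540 nm excitation; values reflect equivalence to Rose Bengal sodium fluorescence.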

[5] = qHTS assay to test for compound auto fluorescence at 535 nm (green) in HepG2 cells (AID 720675)
[6] = qHTS assay to test for compound auto fluorescence at 460 nm (blue) in HEK293 cells (AID 720678)
How it was run: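 Auto fluorescence in the blue band was quantified as triamterene equivalency. HEK293 cells were seeded at 2,000/well, dosed after a 4-5 hr attachment, and kept overnight at 37C before the 405/460 nm reading.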

[7] = qHTS assay to test for compound auto fluorescence at 590 nm (red) in HEK293 cells (AID 720679)
How it was run: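 Autofluorescence equivalency to Rose Bengal sodium, 540/590nm, in HEK293 cells exposed overnight to 23 nL compound per well.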

[8] = qHTS assay to test for compound auto fluorescence at 535 nm (green) in HEK293 cells (AID 720680)
[9] = qHTS assay to test for compound auto fluorescence at 460 nm (blue) in HEK293 cell free culture (AID 720681)
How it was run: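 Blue fluorescence (Ex 405/Em 460 nm, triamterene-equivalent) was read immediately after pin transfer of compound or DMSO into medium (DMEM, 10% FBS) without cells.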

[10] = qHTS assay to test for compound auto fluorescence at 535 nm (green) in HEK293 cell free culture (AID 720682)
How it was run: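 Intrinsic compound fluorescence is measured in culture medium containing 10% FBS, with excitation at 485 nm and detection at 535 nm, referenced to fluorescein.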

[11] = qHTS assay to test for compound auto fluorescence at 590 nm (red) in HEK293 cell free culture (AID 720683)
How it was run: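 Red-channel autofluorescence of compounds in culture medium (DMEM, 10% FBS), no cells, measured at 540/590 nm. Rose Bengal sodium is the reference fluorophore for equivalence.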

[12] = qHTS assay to test for compound auto fluorescence at 590 nm (red) in HepG2 cell free culture (AID 720684)
How it was run: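 Cell-free; medium MEM + 10% FBS; compound or DMSO added by pintool; read Ex 540/Em 590 nm; Rose Bengal sodium as red reference fluorophore.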

[13] = qHTS assay to test for compound auto fluorescence at 460 nm (blue) in HepG2 cell free culture (AID 720685)
How it was run: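 Cell-free plates of MEM plus 10% FBS received 23 nL compound or DMSO vehicle; blue-channel (405/460 nm) intensity scored against triamterene as reference fluorophore.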

[14] = qHTS assay to test for compound auto fluorescence at 460 nm (blue) in HepG2 cells (AID 720687)
How it was run: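 Blue-channel autofluorescence (Ex/Em 405/460 nm, triamterene-equivalent) was measured after 1 hr compound exposure at 37 C, 5% CO2. Cells were HepG2, plated overnight at 37 C in MEM plus 10% FBS.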

[15] = molecular target: Glucocorticoid receptor (Homo sapiens) (UniProt P04150); assay: qHTS assay to identify small molecule agonists of the glucocorticoid receptor (GR) signaling pathway (AID 720691; active = well fitted activation curve with a large enough effect in the signal ratio in the repeat runs, not every such curve was filed as active; the % refers to the signal ratio)
Sequence of Glucocorticoid receptor (Homo sapiens) (P04150 whole entry, looked up): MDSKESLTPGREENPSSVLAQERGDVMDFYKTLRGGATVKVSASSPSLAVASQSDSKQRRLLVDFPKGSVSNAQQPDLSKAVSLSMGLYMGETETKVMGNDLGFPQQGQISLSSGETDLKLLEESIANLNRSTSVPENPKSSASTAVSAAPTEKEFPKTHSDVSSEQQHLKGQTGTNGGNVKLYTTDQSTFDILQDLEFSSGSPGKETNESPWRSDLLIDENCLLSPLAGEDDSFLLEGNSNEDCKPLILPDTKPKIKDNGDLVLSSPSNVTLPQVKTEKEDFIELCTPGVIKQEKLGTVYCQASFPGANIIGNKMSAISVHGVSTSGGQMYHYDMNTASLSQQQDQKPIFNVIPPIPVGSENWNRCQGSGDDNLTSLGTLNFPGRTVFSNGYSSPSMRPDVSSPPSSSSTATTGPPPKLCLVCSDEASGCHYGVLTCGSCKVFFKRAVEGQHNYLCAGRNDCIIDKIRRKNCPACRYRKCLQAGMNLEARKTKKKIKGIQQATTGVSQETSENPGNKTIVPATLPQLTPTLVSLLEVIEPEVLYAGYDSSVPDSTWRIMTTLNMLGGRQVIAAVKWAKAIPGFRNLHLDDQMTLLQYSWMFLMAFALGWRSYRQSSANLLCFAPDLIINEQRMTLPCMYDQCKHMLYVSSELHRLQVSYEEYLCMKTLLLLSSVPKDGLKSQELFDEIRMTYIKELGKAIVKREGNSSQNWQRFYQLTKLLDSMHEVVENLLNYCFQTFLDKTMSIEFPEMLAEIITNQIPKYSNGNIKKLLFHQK
How it was run: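 Agonist-mode qHTS in HeLa cells stably expressing a glucocorticoid-response-element beta-lactamase reporter. Fluorescence intensity read with FRET substrate (2 h, room temperature) after 18 h compound treatment at 37 C.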

[16] = qHTS assay for small molecules that induce genotoxicity in human embryonic kidney cells expressing luciferase-tagged ATAD5 - cell viability (AID 651634; calls by dose curve; note: nearly all actives have a fitted effect of over 25% in size; note: potency is the fitted concentration of half-maximal effect)
How it was run: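 Cytotoxicity counter-readout: after 15.5 hr compound treatment at 37C, live-cell protease activity in ATAD5-luciferase HEK293T cells measured by CellTiter-Fluor fluorescence, 30 min development at 37C.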

[17] = qHTS assay for small molecule disruptors of the mitochondrial membrane potential - cell viability (AID 720634; calls by dose curve; note: nearly all actives have a fitted effect of over 20% in size; note: potency is the fitted concentration of half-maximal effect)
How it was run: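 Cytotoxicity was quantified from ATP content by CellTiter-Glo luminescence in the same wells as the MMP dye read-out. HepG2 (2,000 cells/well) were plated overnight and exposed to compounds for 1 hr at 37 C.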

[18] = qHTS assay to test for compound auto fluorescence at 535 nm (green) in HepG2 cell free culture (AID 720686)
[19] = molecular target: Glucocorticoid receptor (Homo sapiens) (UniProt P04150); assay: qHTS assay to identify small molecule antagonists of the glucocorticoid receptor (GR) signaling pathway (AID 720692; active = well fitted inhibition curve with a large enough effect in the signal ratio in the repeat runs, not every such curve was filed as active; the % refers to the signal ratio; note: potency is the fitted concentration of half-maximal effect)
How it was run: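 Inhibition of dexamethasone-driven (5 nM final) beta-lactamase expression was measured in GRE-reporter HeLa cells over 18 h at 37C. Fluorescence was read after 2 h with the B/G FRET substrate at room temperature.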

CCOCn1c(-c2ccc(Cl)cc2)c(C#N)c(Br)c1C(F)(F)F
Potency [1]: inactive
Potency [2]: 30.6 µM (active)
Potency [3]: 48.6 nM (active)
outcome [4]: inactive
outcome [5]: inactive
Potency [6]: inactive
outcome [7]: inactive
outcome [8]: inactive
Potency [9]: inactive
outcome [10]: inactive
outcome [11]: inactive
outcome [12]: inactive
Potency [13]: inactive
Potency [14]: inactive
Potency [15]: inactive

Clc1ccc(CSC(Cn2ccnc2)c2ccc(Cl)cc2Cl)cc1 (stereo unspecified)
Potency [1]: inactive
Potency [16]: inactive
Potency [17]: inactive
fluorescence, relative to Rose Bengal [4]: -0.0239% [at 18.6 µM]
fluorescence, % of fluorescein control [5]: -0.0068% [at 18.6 µM]
fluorescence, % of triamterene [6]: -0.071% [at 18.6 µM]
fluorescence, % of fluorescent control [7]: 0.517% [at 18.6 µM]
fluorescence, % of fluorescein [8]: -0.0144% [at 18.6 µM]
fluorescence, % of fluorescent control [9]: 0.0923% [at 18.6 µM]
fluorescence, % of fluorescent control [11]: 0.289% [at 18.6 µM]
fluorescence, % of fluorescent control [13]: 0.0769% [at 18.6 µM]
fluorescence, % of fluorescein control [18]: -0.107% [at 18.6 µM]
fluorescence, % of fluorescent control [14]: 0.0355% [at 18.6 µM]

Oc1c(Br)c(Br)c(Br)c(Br)c1Br
Potency [1]: inactive
Potency [2]: 17.3 µM (active)
Potency [17]: inactive
outcome [4]: inactive
outcome [5]: inactive
Potency [6]: inactive
outcome [7]: inactive
outcome [8]: inactive
Potency [9]: inactive
outcome [10]: inactive
outcome [11]: inactive
Potency [13]: inactive
outcome [18]: inactive
Potency [14]: inactive
Potency [15]: inactive
Potency [19]: 13.9 µM (active)

Clc1ccc(CO/N=C(\Cn2ccnc2)c2ccc(Cl)cc2Cl)c(Cl)c1
Potency [1]: inactive
Potency [2]: 26.6 µM (active)
Potency [17]: inactive
outcome [4]: inactive
outcome [5]: inactive
Potency [6]: inactive
outcome [7]: inactive
outcome [8]: inactive
Potency [9]: inactive
outcome [10]: inactive
outcome [11]: inactive
Potency [13]: inactive
outcome [18]: inactive
Potency [14]: inactive

Clc1ccc(CCC(Cn2ccnc2)Sc2c(Cl)cccc2Cl)cc1 (stereo unspecified)
Potency [1]: inactive
Potency [16]: inactive
Potency [17]: inactive
fluorescence, relative to Rose Bengal [4]: -0.283% [at 18.6 µM]
fluorescence, % of fluorescein control [5]: -0.0029% [at 18.6 µM]
fluorescence, % of triamterene [6]: 0.0582% [at 18.6 µM]
fluorescence, % of fluorescent control [7]: 0.0698% [at 18.6 µM]
fluorescence, % of fluorescein [8]: 0.0661% [at 18.6 µM]
fluorescence, % of fluorescent control [9]: 0.052% [at 18.6 µM]
activity change [10]: -0.055% [at 18.6 µM]
fluorescence, % of fluorescent control [11]: -0.0573% [at 18.6 µM]
fluorescence, % of Rose Bengal [12]: 0.657% [at 18.6 µM]
fluorescence, % of fluorescent control [13]: 0.0259% [at 18.6 µM]
fluorescence, % of fluorescein control [18]: 0.0716% [at 18.6 µM]
fluorescence, % of fluorescent control [14]: -0.0565% [at 18.6 µM]
Potency [19]: inactive

CC[C@H](C)[C@H]1O[C@]2(C=C[C@@H]1C)C[C@@H]1C[C@@H](C/C=C(\C)[C@@H](O[C@H]3C[C@H](OC)[C@@H](O[C@H]4C[C@H](OC)[C@@H](O)[C@H](C)O4)[C@H](C)O3)[C@@H](C)/C=C/C=C3\CO[C@@H]4[C@H](O)C(C)=C[C@@H](C(=O)O1)[C@]34O)O2
Potency [1]: inactive
Potency [2]: 14.4 µM (active)
Potency [17]: inactive
outcome [4]: inactive
outcome [5]: inactive
Potency [6]: inactive
outcome [7]: inactive
outcome [8]: inactive
Potency [9]: inactive
outcome [10]: inactive
outcome [11]: inactive
outcome [12]: inactive
Potency [13]: inactive
outcome [18]: inactive
Potency [14]: inactive
Potency [15]: inactive
Potency [19]: 23.9 µM (active)

Cc1cc(N=Nc2ccccc2C)ccc1N
Potency [1]: 6.11 µM (active) and 6.86 µM (active)
Potency [16]: 48.6 µM (active)
Potency [17]: 19.3 µM (active) and 15.4 µM (active)
Potency [3]: 15.4 µM (active) and 30.6 µM (active)
outcome [4]: inactive
outcome [5]: inactive
Potency [6]: inactive
outcome [7]: inactive
outcome [8]: inactive
Potency [9]: inactive
outcome [11]: inactive
outcome [12]: inactive
outcome [18]: inactive
Potency [14]: inactive
Potency [15]: inactive
